Source: PubChem BioAssay (several laboratories)
A selection: hits, their analogues and other compounds. The true share with any hit is near 5.3%.
MT1-MMP txn act: MT1-MMP promoter reporter activation – cell-based, luciferase luminescence, primary screen; HT1080 MT1-MMP promoter luciferase reporter, overnight; stronger effect = higher value; 86,000 tested, 0.16% active; activation factor at 10 µM;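 active = activation factor of at least 2 for MT1-MMP transcription at 10 µM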
PostGolgi yeast: phenotypic screen on post-Golgi transport, primary screen; 98,000 tested, 0.9% active; inhibition, % at 10 µM; post-Golgi transport phenotypic cell assay;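 note: yeast cells grown in 1536-well plates; yeast grown about 18 h at 30C before absorbance read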
Measles CPE: compounds protecting cells from measles virus cytopathic effect, primary screen, measles RdRp inhibitor project, single point, MLSMR library, absorbance; protection (pct of control), % at 4 µM; 140,000 tested, 1.5% active; Measles virus-infected cells, CPE protection; AID 841, 2007; in the data active = protection mostly above about 24%, no sharp cut-off; inactive = mostly below about 26%
PostGolgi ctrl: growth inhibition of yeast control strain, primary screen, counter-screen for post-Golgi transport modulator project | efflux-deficient yeast background strain, growth absorbance A615, 16 h | inhibition, % at 10 µM | 98,000 tested, 5% active
* = called active by the depositor; . = no result shown. Cut-off read from the data, not from the text of the source, unless noted: active = inhibition above about 30%; inactive = the rest.

SMILES	MT1-MMP txn act	PostGolgi yeast	Measles CPE	PostGolgi ctrl
Cc1ccc2[nH]c(=O)c(C(c3nnnn3CC3CCCO3)N3CCOCC3)cc2c1 (configuration not stated)	1.1	2	20	5
O=C1NC2(CCCCC2)N=C1c1ccc(Br)cc1	1.1	20	64*	4
O=C(NOC(=O)c1ccccc1Cl)c1cccs1	1.1	1	6	-1
O=C(Nc1nc(-c2ccccn2)cs1)c1ncc(Cl)c(Cl)c1Cl	1.1	82*	37	39*
CC(C)Cn1c(=O)c2ccccc2c2ccccc2c1=O	1	3	4	33*
O=C1CC(c2cccc([N+](=O)[O-])c2)c2ccc3ccccc3c2N1 (configuration not stated)	.	9	15	54*
O=C(O)c1ccc(COc2ccc(Cl)cc2)o1	1.5	-4	44	-1
Cn1c(=O)n(Cc2ccccc2)c(=O)c2c1nc1n2CCCN1Cc1ccccc1	1	-5	7	32*
Nc1nnnn1/N=C/c1ccc(O)cc1	1.1	2	50*	-4
Cc1ccc(N=Cc2c(O)n(-c3ccc4c(c3)OCO4)c(=O)c3ccccc23)cc1	1	30*	20	6
CCCN1CCN(C(=O)CCCn2c(C)c3cnn(-c4ccccc4)c(=O)c3c2C)CC1	1	-3	11	31*
CCOc1ccccc1NC1=C(Cl)C(=O)N(Cc2ccccc2)C1=O	.	12	28	33*
Cc1cc(C)nc(N2CCN(c3nc(C)nc4c3oc3ccccc34)CC2)n1	1.1	.	.	.
CCC1=C2CC[C@H]3C(=O)N(CC(=O)OC)C(=O)[C@H]3[C@H]2[C@@]2(C)C(=NCC(=O)OC)OC(=O)N2C1=O	1.1	.	.	.
O=C1C=C(c2ccccc2)C(=O)N1Nc1ccccc1	1.1	104*	1	30
CCCCOc1ccc(C(=O)NCc2ccccn2)cc1	1.3	-4	17	35*
CC(=O)N1CN(Cc2ccccn2)Cc2c1sc1c2CCCC1	1.1	2	3	36*
CCCCCCSc1nsc(NC(=O)CC(C)C)n1	.	.	7	.
COc1ccc(CCNC(=O)c2cc(-c3ccc(Cl)c(Cl)c3)oc2C)cc1	.	.	5	.
COc1ccc(OCc2nnc3n2N=C(c2ccc(C)cc2)CS3)cc1	1.1	4	2	14
Cc1ccc(NC(=O)NC2CCCN2S(=O)(=O)c2ccc(Cl)cc2)cc1 (configuration not stated)	1.2	-8	24	33*
CCN(CC)C(=O)Cn1ncc2c1-c1ccccc1OC2	1	2	8	2
COC(=O)c1ccc(N2C(=O)CC(N(C)Cc3ccccc3)C2=O)cc1 (configuration not stated)	1.2	15	21	-2
Cc1ccc(-c2cc(C(=O)NCc3cnn(C)c3C)c3cc(Br)ccc3n2)cc1	.	-9	5	50*
COc1ccc(OC)c(NC(=S)N2CCN(C/C=C/c3ccccc3)CC2)c1	.	1	6	18
SMILES	MT1-MMP txn act	PostGolgi yeast	Measles CPE	PostGolgi ctrl
O/N=C/c1ccc(OCc2ccccc2)c(Br)c1	.	.	42*	.
COC(=O)c1ccc(C(=O)OC)c(NC(=O)CSCc2ccccc2Br)c1	.	-6	14	-3
CCCC(O)(c1ccc(Cl)cc1)C(CN1CCOCC1)c1ccccc1 (configuration not stated)	.	1	4	50*
Cc1ccc(C)c(N(CC(N)=O)S(C)(=O)=O)c1	1	-3	50*	16
Cc1cccc(C)c1NC(=O)N1CCC(n2cnc3ccccc32)CC1	1.1	14	13	-4
Cc1ccc(-c2csc(N/N=C/c3ccco3)n2)cc1	.	-14	3	34*
CC(C)CCN=Cc1c(O)n(-c2ccccc2)c(=O)c2ccccc12	1.1	6	3	39*
COc1ccc(CCN2C(=O)CS/C2=N\NC(=O)c2ccc(C(C)(C)C)cc2)cc1OC	.	.	8	.
Cc1cc2ncn(/N=C/c3ccc([N+](=O)[O-])o3)c2cc1C	.	7	7	52*
COCCn1nnnc1SCC(=O)N1CCCCC1	1.2	1	11	30*
CCC1=C(OC(=O)N(CC)CC)N2C(=O)OC(=NCC(=O)OC)[C@]2(Cc2ccccc2)[C@H]2C1=CC[C@H]1C(=O)NC(=O)[C@H]12	1.2	.	.	.
COc1cccc(NC(=O)CCNC(=O)Cn2ccc3ccccc3c2=O)c1	1.1	-7	6	0
